PubChem BioAssay AID1159580 (chemical genetic matrix, 2015)
About 2,000 (36%) of roughly 5,500 compounds were called active. Not shown: some 18% with an inconclusive outcome. No stated cut-off is given here; in the data, active means normalized growth mostly below about 0.91 (no sharp cut-off); inconclusive means no clear call, values can overlap the other calls; inactive means mostly above about 0.92. Some of the results follow.

Assay: chemical genetic growth profiling, strain panel (AID 1159580);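 further: tested at 20 µM; growth read once vehicle control cultures reached saturation at 30 °C; 1 = growth at the plate median or of vehicle wells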
Conditions: growth OD
[1] = S. cerevisiae deletion strains, locus YDL101C, strain DUN1, stronger effect = lower value
[2] = S. cerevisiae deletion strains, locus YHR030C, strain SLT2, stronger effect = lower value

Measured: normalized growth

O=C(CCc1nc(-c2ccc(Cl)cc2)no1)NNS(=O)(=O)c1cc(Cl)c(Cl)cc1Cl
inactive: S. cerevisiae deletion strains, locus YAL013W, strain DEP1, stronger effect = lower value 1.01 | S. cerevisiae deletion strains, locus YBR229C, strain ROT2, stronger effect = lower value 1.01 | S. cerevisiae deletion strains, locus YCL061C, strain MRC1, stronger effect = lower value 1.01 | [1] 1.03 | S. cerevisiae deletion strains, locus YDL134C, strain PPH21, stronger effect = lower value 1 | S. cerevisiae deletion strains, locus YDR150W, strain NUM1, stronger effect = lower value 0.998 | S. cerevisiae deletion strains, locus YEL061C, strain CIN8, stronger effect = lower value 0.961 | S. cerevisiae deletion strains, locus YGR078C, strain PAC10, stronger effect = lower value 1.02 | [2] 0.98 | S. cerevisiae deletion strains, locus YHR087W, strain rtc3, stronger effect = lower value 0.958 | S. cerevisiae deletion strains, locus YJR043C, strain POL32, stronger effect = lower value 0.999 | S. cerevisiae deletion strains, locus YJR075W, strain HOC1, stronger effect = lower value 0.994 | S. cerevisiae deletion strains, locus YLR039C, strain RIC1, stronger effect = lower value 0.971 | S. cerevisiae deletion strains, locus YLR058C, strain SHM2 (second series), stronger effect = lower value 1.01 | S. cerevisiae deletion strains, locus YLR085C, strain ARP6, stronger effect = lower value 1 | S. cerevisiae deletion strains, locus YLR262C, strain YPT6, stronger effect = lower value 1.03 | S. cerevisiae deletion strains, locus YML094W, strain GIM5, stronger effect = lower value 0.968 | S. cerevisiae deletion strains, locus YMR219W, strain ESC1, stronger effect = lower value 1 | S. cerevisiae deletion strains, locus YMR263W, strain SAP30, stronger effect = lower value 1.01 | S. cerevisiae deletion strains, locus YNL153C, strain GIM3, stronger effect = lower value 1 | S. cerevisiae deletion strains, locus YNL298W, strain CLA4 (second series), stronger effect = lower value 0.993 | S. cerevisiae deletion strains, locus YNL322C, strain KRE1, stronger effect = lower value 1.02 | S. cerevisiae deletion strains, locus YNR030W, strain Alg12, stronger effect = lower value 1.03 | S. cerevisiae deletion strains, locus YOL006C, strain TOP1, stronger effect = lower value 1.02 | S. cerevisiae deletion strains, locus YPL055C, strain LGE1, stronger effect = lower value 0.973 | S. cerevisiae deletion strains, locus YPL241C, strain CIN2, stronger effect = lower value 1.04 | S. cerevisiae deletion strains, locus YPR135W, strain CTF4, stronger effect = lower value 1.03 | S. cerevisiae strains, strain wild type, stronger effect = lower value 1

CC(=O)c1ccc(Cl)c(NS(=O)(=O)c2cc(Cl)c(Cl)cc2Cl)c1
inactive: S. cerevisiae deletion strains, locus YAR019C, strain CDC15, stronger effect = lower value 0.906 | S. cerevisiae deletion strains, locus YBL105C, strain PKC1, stronger effect = lower value 0.925 | S. cerevisiae deletion strains, locus YBR135W, strain CKS1, stronger effect = lower value 0.91 | S. cerevisiae deletion strains, locus YBR136W, strain MEC1, stronger effect = lower value 0.914 | S. cerevisiae deletion strains, locus YDL017W, strain CDC7, stronger effect = lower value 0.925 | [1] 0.95 | S. cerevisiae deletion strains, locus YDL108W, strain KIN28, stronger effect = lower value 0.905 | S. cerevisiae deletion strains, locus YDL132W, strain cdc53, stronger effect = lower value 0.9 | S. cerevisiae deletion strains, locus YDL214C, strain PRR2, stronger effect = lower value 0.868 | S. cerevisiae deletion strains, locus YDR052C, strain DBF4, stronger effect = lower value 0.933 | S. cerevisiae deletion strains, locus YDR054C, strain cdc34, stronger effect = lower value 0.909 | S. cerevisiae deletion strains, locus YDR477W, strain SNF1, stronger effect = lower value 0.799 | S. cerevisiae deletion strains, locus YER123W, strain YCK3, stronger effect = lower value 0.794 | S. cerevisiae deletion strains, locus YER133W, strain GLC7, stronger effect = lower value 0.875 | S. cerevisiae deletion strains, locus YFL029C, strain CAK1, stronger effect = lower value 0.898 | S. cerevisiae deletion strains, locus YFR003C, strain YPI1, stronger effect = lower value 0.917 | S. cerevisiae deletion strains, locus YFR019W, strain FAB1, stronger effect = lower value 0.881 | S. cerevisiae deletion strains, locus YFR028C, strain CDC14, stronger effect = lower value 0.895 | S. cerevisiae deletion strains, locus YGR040W, strain KSS1, stronger effect = lower value 0.805 | S. cerevisiae deletion strains, locus YGR052W, strain FMP48, stronger effect = lower value 0.781 | S. cerevisiae deletion strains, locus YGR092W, strain DBF2, stronger effect = lower value 0.631 | S. cerevisiae deletion strains, locus YHR079C, strain IRE1, stronger effect = lower value 0.697 | S. cerevisiae deletion strains, locus YHR082C, strain KSP1, stronger effect = lower value 0.735 | S. cerevisiae deletion strains, locus YHR205W, strain SCH9, stronger effect = lower value 0.801 | S. cerevisiae deletion strains, locus YIL147C, strain SLN1, stronger effect = lower value 0.904 | S. cerevisiae deletion strains, locus YJL095W, strain BCK1, stronger effect = lower value 0.636 | S. cerevisiae deletion strains, locus YJL128C, strain PBS2, stronger effect = lower value 0.835 | S. cerevisiae deletion strains, locus YJL157C, strain FAR1, stronger effect = lower value 0.877 | S. cerevisiae deletion strains, locus YJR016C, strain ILV3, stronger effect = lower value 0.921 | S. cerevisiae deletion strains, locus YJR066W, strain TOR1 (second series), stronger effect = lower value 0.811 | S. cerevisiae deletion strains, locus YJR066W, strain TOR1, stronger effect = lower value 0.719 | S. cerevisiae deletion strains, locus YKL048C, strain ELM1, stronger effect = lower value 0.843 | S. cerevisiae deletion strains, locus YKL067W, strain YNK1, stronger effect = lower value 0.864 | S. cerevisiae deletion strains, locus YKL101W, strain HSL1, stronger effect = lower value 0.814 | S. cerevisiae deletion strains, locus YKL193C, strain SDS22, stronger effect = lower value 0.906 | S. cerevisiae deletion strains, locus YKL203C, strain TOR2, stronger effect = lower value 0.905 | S. cerevisiae deletion strains, locus YLR133W, strain CKI1, stronger effect = lower value 0.865 | S. cerevisiae deletion strains, locus YLR403W, strain SFP1, stronger effect = lower value 0.826 | S. cerevisiae deletion strains, locus YML070W, strain DAK1, stronger effect = lower value 0.811 | S. cerevisiae deletion strains, locus YMR001C, strain CDC5, stronger effect = lower value 0.899 | S. cerevisiae deletion strains, locus YMR205C, strain PFK2 (second series), stronger effect = lower value 0.905 | S. cerevisiae deletion strains, locus YMR277W, strain FCP1, stronger effect = lower value 0.885 | S. cerevisiae deletion strains, locus YNL006W, strain LST8, stronger effect = lower value 0.925 | S. cerevisiae deletion strains, locus YNL020C, strain ARK1, stronger effect = lower value 0.829 | S. cerevisiae deletion strains, locus YNL161W, strain CBK1, stronger effect = lower value 0.921 | S. cerevisiae deletion strains, locus YNL183C, strain NPR1, stronger effect = lower value 0.819 | S. cerevisiae deletion strains, locus YNL207W, strain RIO2, stronger effect = lower value 0.906 | S. cerevisiae deletion strains, locus YNL307C, strain MCK1 (second series), stronger effect = lower value 0.786 | S. cerevisiae deletion strains, locus YOL078W, strain AVO1, stronger effect = lower value 0.9 | S. cerevisiae deletion strains, locus YOL136C, strain PFK27, stronger effect = lower value 0.789 | S. cerevisiae deletion strains, locus YOR061W, strain CKA2, stronger effect = lower value 0.744 | S. cerevisiae deletion strains, locus YOR119C, strain RIO1, stronger effect = lower value 0.832 | S. cerevisiae deletion strains, locus YOR231W, strain MKK1, stronger effect = lower value 0.704 | S. cerevisiae deletion strains, locus YOR329C, strain SCD5, stronger effect = lower value 0.923 | S. cerevisiae deletion strains, locus YPL031C, strain PHO85, stronger effect = lower value 0.788 | S. cerevisiae deletion strains, locus YPL153C, strain RAD53, stronger effect = lower value 0.768 | S. cerevisiae deletion strains, locus YPL204W, strain HRR25, stronger effect = lower value 0.763 | S. cerevisiae deletion strains, locus YPL209C, strain IPL1, stronger effect = lower value 0.916 | S. cerevisiae deletion strains, locus YPR025C, strain CCL1, stronger effect = lower value 0.912 | S. cerevisiae deletion strains, locus YPR106W, strain ISR1, stronger effect = lower value 0.904 | S. cerevisiae deletion strains, strain NNK1, stronger effect = lower value 0.894 | S. cerevisiae deletion strains, strain TSCII, stronger effect = lower value 0.898
active: S. cerevisiae deletion strains, locus YBR160W, strain CDC28, stronger effect = lower value 0.886 | S. cerevisiae deletion strains, locus YDL028C, strain MPS1, stronger effect = lower value 0.89 | S. cerevisiae deletion strains, locus YDR226W, strain ADK1, stronger effect = lower value 0.897 | S. cerevisiae deletion strains, locus YFL009W, strain cdc4, stronger effect = lower value 0.881 | [2] 0.317 | S. cerevisiae deletion strains, locus YLR113W, strain HOG1, stronger effect = lower value 0.648 | S. cerevisiae deletion strains, locus YNL222W, strain SSU72, stronger effect = lower value 0.884 | S. cerevisiae deletion strains, locus YPL256C, strain CLN2, stronger effect = lower value 0.664 | S. cerevisiae deletion strains, locus YPR111W, strain DBF20, stronger effect = lower value 0.858
